The values below come from PubChem BioAssay (NCI).

About 83,000 compounds went through this panel and 20% of them were active in at least one assay; those are over-represented in the sample as a whole.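 For each line, cells grew in 96-well plates with the test compound present at a single concentration for 48 hours.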 Values without a mark were called inactive. How the source made its calls: active means growth percent below 10; inactive means the rest.

This test deals with OVCAR-8 ovarian. The test can be described thus: NCI-60 one-dose screen, 48 h (100 = growth as untreated, 0 = no growth, -100 = all killed). The conditions noted are these: 10 µM unless noted.
With `O=C(CCl)Oc1ccc([N+](=O)[O-])cc1`, the growth was 102%.
Take `Clc1cccc(Cl)c1CSc1nc2ccccc2n2cccc12`: the growth is 104%.
Turning to `Cc1cccnc1NC1OC(=O)c2ccccc21` (stereo not drawn), the growth is 107%.
The value for `COc1cc(OC)c(NC(=O)C(Sc2nc(C)cc(C)c2C#N)c2ccccc2)cc1Cl` (stereo not drawn) was 88.6%; that for `COc1ccc(/C=N/NC(=O)COCC(=O)N/N=C/c2ccc(OC)cc2)cc1` was 104%; that for `Nc1ccccc1SC1CC(=O)N(c2ccc(Cl)c(Cl)c2)C1=O` (stereo not drawn) was 79.4%.
Consider `CC(C)c1ccccc1NC(=O)N1CCC(C(C)C)CC1`, for which the growth was 105%.
In the case of `FC(F)(F)c1cc(NC2=NCCN=C(Nc3cc(C(F)(F)F)cc(C(F)(F)F)c3)SS2)cc(C(F)(F)F)c1`, the growth was 48.6%.
The value for `CC(CCC#N)(CCC#N)C(=O)c1ccccc1` was 105%; that for `CCCCCCCCNC(=O)C(C)C` was 109%.
With `CCCCCCCCCCCCCCCCCC(=O)NCCNC(=O)CCCCCCCCCCCCCCCCC`, the growth was 98.2%.
Turning to `C=CCC(OC(C)=O)c1ccc(C(C)C)cc1` (stereo not drawn), the growth was 105%.
The result for `CC(=O)c1cc(O)ccc1O` reads 95.9%; that for `CCCNS(=O)(=O)c1ccc(Cl)cc1`, 104%.
The result for `S=c1nc(-c2ccccn2)c(-c2ccccn2)n[nH]1` reads 103%.
`CCOc1ccc(C(=O)NCC(C)C)cc1`: the growth was 105%.
For the molecule `O=C(O)c1cccc(-n2ncc(Cl)c(Cl)c2=O)c1`, the growth was 107%.
The result for `Cn1/c(=N\N=C\c2ccccc2OCCO)sc2ccccc21` reads 100%; that for `Clc1ccc(-c2noc(/C=C\c3ccccc3)n2)cc1`, 98.7%; that for `CC(=O)Nc1ncc(S(=O)(=O)c2ccc([N+](=O)[O-])cc2)s1`, 103%.
Regarding `CC(=O)NCNC(C)=O`, the growth is 98%.
On to `CCOC(=O)c1ccc(C(C)(C)C)cc1`, for which the growth is 103%.
The value for `NC(=S)N/N=C/c1ccc(Cl)cc1` was 92.9%; that for `Cc1ccc(NC(=O)c2ccccc2Cl)cc1` was 115%.
As for `C=CCC(OC(C)=O)c1ccc(OC)c(OC)c1` (stereo not drawn), the growth was 96.7%.
Take `Oc1ccc(N=Cc2ccc(OCc3ccccc3)cc2)cc1`: the growth is 96.3%.
As for `COc1nc(Nc2cccc(C(F)(F)F)c2)nc(OC)n1`, the growth was 96%.
For the molecule `C=C1SC(=Nc2c(C)cccc2C)N(c2nc(Cl)nc(Cl)n2)C12CCCCC2`, the growth is 98.8%.
Turning to `O=C(CCl)Nc1ccccc1SCc1cc(Cl)cc2c1OCOC2`, the growth was 75.4%.
The value for `Cc1c(-c2ccc(C3CCCCC3)cc2)nc2ccc(F)cc2c1C(=O)O` was 37.6%.
For `C[n+]1cc2cc3c(cc2c2ccccc21)OCO3`, the growth was 77.9%.
`CCCC(=O)CC(=O)c1ccccc1`: the growth was 93.6%.
The result for `O=C(O)Cc1ccc(Cl)cc1` reads 97.7%; that for `CC(C)(CC(=O)O)CC(=O)O`, 121%.
Regarding `CCOC(=O)C(C#N)=C1CCN(C)CC1`, the growth was 93%.
With `O=C1NC(=O)C(c2ccccc2)O1` (stereo not drawn), the growth was 102%.
With `COC1OC(COC(C)=O)C(OC(C)=O)C(OC(C)=O)C1OC(C)=O` (stereo not drawn), the growth was 97.9%.
The result for `C#CCSc1nnnn1-c1ccccc1` reads 80.9%.
